Inconclusive results are not listed. The source made the active and inactive calls. Unless noted, calls follow the shape of the dose curve; as a rule, active = well fitted curve in the direction sought with a large enough effect in the repeat runs; inconclusive = weak or mixed curves; inactive = no such curve, though single readings can be large; an effect the other way counts as inactive or inconclusive.
How the values were obtained:
[1] = molecular target: Acetylcholinesterase (Homo sapiens) (UniProt P22303); experiment: Acetylcholinesterase (AChE) small molecule antagonists: enzyme-based qHTS assay (AID 1347397; calls by dose curve; also: nearly all actives have a fitted effect of over 55% in size); conditions: Potency: AChE enzyme activity inhibition
Procedure, shortened: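 Compound or DMSO vehicle was pin-transferred onto recombinant human AChE (50 mU/mL as dispensed) and left 30 min at room temperature. Acetylthiocholine with DTNB then started the reaction, read colorimetrically 10 min later.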

[2] = molecular target: Acetylcholinesterase (Homo sapiens) (UniProt P22303); experiment: Acetylcholinesterase (AChE) small molecule antagonists: fluorescence cell-based qHTS assay (AID 1347398; calls by dose curve; also: nearly all actives have a fitted effect of over 50% in size); conditions: Potency: AChE activity
Procedure, shortened: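 Using neuroblastoma SH-SY5Y cells as the enzyme source, test chemicals are preincubated 30 min at 37 C; AChE-driven acetylthiocholine cleavage is then quantified by thiocholine-dependent Thiolite Green fluorescence after 40 min at room temperature.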

[3] = molecular target: Acetylcholinesterase (Homo sapiens) (UniProt P22303); experiment: Acetylcholinesterase (AChE) small molecule antagonists: enzyme-based qHTS assay with human liver microsomes (AID 1347399; calls by dose curve; also: nearly all actives have a fitted effect of over 60% in size; also: potency is read from the fitted curve at half-maximal effect); conditions: Potency: qHTS inhibition
Procedure, shortened: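 Recombinant human AChE (50 mU/mL in the enzyme mix) and human liver microsomes (0.25 mg/mL final) were preincubated with compound and NADPH (0.25 mg/mL final) for 30 min at 37 C. Acetylthiocholine/DTNB was then added; thiocholine was read colorimetrically after 10 min at room temperature.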

[4] = molecular target: Cytochrome P450 2C19 (Homo sapiens) (UniProt P33261); experiment: Cytochrome P450 Family 2 Subfamily C Member 19 (CYP2C19) small molecule antagonists: luciferase reporter qHTS assay (AID 1671197); also: nearly all actives have a fitted effect of over 65% in size; also: potency is read from the fitted curve at half-maximal effect; as to activity change, negative = inhibition: series mostly up to about 120 µM
Procedure, shortened: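 Light output is proportional to CYP2C19 activity: proluciferin substrate is converted to luciferin, then detected by a luciferin detection reagent that also stops the 1 h, 37C NADPH-driven reaction. Ketoconazole serves as positive control.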

[5] = molecular target: Cytochrome P450 2C9 (Homo sapiens) (UniProt P11712); experiment: Cytochrome P450 Family 2 Subfamily C Member 9 (CYP2C9) small molecule antagonists: luciferase reporter qHTS assay (AID 1671198); also: nearly all actives have a fitted effect of over 50% in size; also: potency is read from the fitted curve at half-maximal effect; as to activity change, negative = inhibition: series mostly up to about 120 µM
Procedure, shortened: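 CYP2C9 activity was measured with a P450-Glo proluciferin substrate. Enzyme–substrate mix was held with compound for 10 min at room temperature, then NADPH regeneration solution was added for 1 h at 37C. Luciferin product was read as luminescence.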

[6] = molecular target: Voltage-gated inwardly rectifying potassium channel KCNH2 (Homo sapiens) (UniProt Q12809); experiment: Human Ether-a-go-go-Related Gene (hERG) channel small molecule antagonists: fluorescence cell-based qHTS assay (AID 1671200); also: nearly all actives have a fitted effect of over 50% in size; also: potency is read from the fitted curve at half-maximal effect;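 as to activity change, negative = inhibition: hERG-expressing U2OS cells given a thallium stimulus after FluxOR II dye loading; series mostly up to about 77 µM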
Procedure, shortened: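 Quantitative HTS in hERG-U2OS cells: thallium entry through the channel reports activity, read as continuous 480/540 nm fluorescence over 2 min after stimulus addition.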

[7] = molecular target: Cytochrome P450 2D6 (Homo sapiens) (UniProt P10635); experiment: Cytochrome P450 Family 2 Subfamily D Member 6 (CYP2D6) small molecule antagonists: luciferase reporter qHTS assay (AID 1671196); also: nearly all actives have a fitted effect of over 50% in size; also: potency is read from the fitted curve at half-maximal effect; as to activity change, negative = inhibition: series mostly up to about 120 µM
Procedure, shortened: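 CYP2D6 activity was followed as luminescence from its luciferin product after a 1 h NADPH-driven reaction at room temperature. Enzyme-substrate mix and compound were pre-incubated for 10 min, and the signal was read 20 min after adding detection reagent.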

[8] = molecular target: Cytochrome P450 1A2 (Homo sapiens) (UniProt P05177); experiment: Cytochrome P450 Family 1 Subfamily A Member 2 (CYP1A2) small molecule antagonists: luciferase reporter qHTS assay (AID 1671199); also: nearly all actives have a fitted effect of over 50% in size; also: potency is read from the fitted curve at half-maximal effect; as to activity change, negative = inhibition: series mostly up to about 120 µM
Procedure, shortened: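 Luminescence from luciferin formed by CYP1A2 from a proluciferin substrate, read 20 min after detection reagent. Compound was pre-incubated 10 min with enzyme-substrate, and reaction started with NADPH regeneration solution for 1 h at room temperature; furafylline control.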

[9] = molecular target: Cytochrome P450 3A4 (Homo sapiens) (UniProt P08684); experiment: Cytochrome P450 Family 3 Subfamily A Member 4 (CYP3A4) small molecule antagonists: luciferase reporter qHTS assay (AID 1671201); also: nearly all actives have a fitted effect of over 50% in size; also: potency is read from the fitted curve at half-maximal effect; as to activity change, negative = inhibition: series mostly up to about 120 µM
Procedure, shortened: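 Inhibition of CYP3A4 is measured as loss of light: the enzyme converts a proluciferin substrate to luciferin, detected luminescently. Reaction ran 1 h at room temperature with NADPH regeneration after a 10 min compound preincubation.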
% is scaled to controls: 0 for no effect and ±100 for the full control effect.

Acetylcholinesterase (Homo sapiens), sequence (P22303 whole entry, looked up): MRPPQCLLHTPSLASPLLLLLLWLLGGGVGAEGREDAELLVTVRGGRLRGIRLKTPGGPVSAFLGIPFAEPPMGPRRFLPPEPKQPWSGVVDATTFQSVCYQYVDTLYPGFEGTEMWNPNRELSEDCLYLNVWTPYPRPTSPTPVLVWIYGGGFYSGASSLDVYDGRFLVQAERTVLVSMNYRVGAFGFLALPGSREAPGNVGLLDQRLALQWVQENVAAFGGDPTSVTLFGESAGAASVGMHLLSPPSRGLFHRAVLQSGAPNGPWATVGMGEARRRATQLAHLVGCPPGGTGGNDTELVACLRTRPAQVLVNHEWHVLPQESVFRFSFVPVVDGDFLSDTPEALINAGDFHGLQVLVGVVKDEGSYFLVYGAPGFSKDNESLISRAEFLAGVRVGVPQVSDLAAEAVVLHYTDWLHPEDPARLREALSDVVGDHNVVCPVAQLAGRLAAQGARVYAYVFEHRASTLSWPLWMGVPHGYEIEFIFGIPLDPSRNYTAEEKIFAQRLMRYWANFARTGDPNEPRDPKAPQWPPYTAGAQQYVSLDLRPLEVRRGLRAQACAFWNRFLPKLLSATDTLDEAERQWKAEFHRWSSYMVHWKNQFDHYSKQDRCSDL
Cytochrome P450 2D6 (Homo sapiens), sequence (P10635 whole entry, looked up): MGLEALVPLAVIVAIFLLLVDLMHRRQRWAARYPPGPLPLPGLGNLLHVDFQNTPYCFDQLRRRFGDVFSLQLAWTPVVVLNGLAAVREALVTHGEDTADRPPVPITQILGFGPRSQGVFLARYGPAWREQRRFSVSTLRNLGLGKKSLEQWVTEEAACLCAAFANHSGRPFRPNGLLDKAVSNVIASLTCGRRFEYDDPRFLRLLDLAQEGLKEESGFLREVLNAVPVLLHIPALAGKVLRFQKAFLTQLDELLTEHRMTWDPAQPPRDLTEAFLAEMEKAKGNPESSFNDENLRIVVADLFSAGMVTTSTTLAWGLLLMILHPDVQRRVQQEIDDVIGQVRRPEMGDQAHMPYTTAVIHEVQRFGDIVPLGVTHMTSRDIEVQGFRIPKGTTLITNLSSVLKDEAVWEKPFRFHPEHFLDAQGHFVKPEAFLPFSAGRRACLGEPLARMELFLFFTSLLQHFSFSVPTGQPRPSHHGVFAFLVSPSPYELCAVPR
Cytochrome P450 2C9 (Homo sapiens), sequence (P11712 whole entry, looked up): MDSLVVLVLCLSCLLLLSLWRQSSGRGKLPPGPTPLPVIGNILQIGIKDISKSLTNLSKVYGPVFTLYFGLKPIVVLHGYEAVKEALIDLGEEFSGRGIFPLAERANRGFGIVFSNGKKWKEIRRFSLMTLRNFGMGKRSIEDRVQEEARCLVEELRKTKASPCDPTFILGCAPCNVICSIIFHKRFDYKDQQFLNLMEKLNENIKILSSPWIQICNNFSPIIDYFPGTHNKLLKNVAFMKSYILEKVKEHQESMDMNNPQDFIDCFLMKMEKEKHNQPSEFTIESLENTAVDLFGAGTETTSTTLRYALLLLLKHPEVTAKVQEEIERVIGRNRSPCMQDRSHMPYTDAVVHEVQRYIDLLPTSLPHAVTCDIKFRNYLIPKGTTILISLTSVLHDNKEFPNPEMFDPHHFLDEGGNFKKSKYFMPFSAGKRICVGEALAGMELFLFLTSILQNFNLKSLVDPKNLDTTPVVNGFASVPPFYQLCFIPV
Cytochrome P450 2C19 (Homo sapiens), sequence (P33261 whole entry, looked up): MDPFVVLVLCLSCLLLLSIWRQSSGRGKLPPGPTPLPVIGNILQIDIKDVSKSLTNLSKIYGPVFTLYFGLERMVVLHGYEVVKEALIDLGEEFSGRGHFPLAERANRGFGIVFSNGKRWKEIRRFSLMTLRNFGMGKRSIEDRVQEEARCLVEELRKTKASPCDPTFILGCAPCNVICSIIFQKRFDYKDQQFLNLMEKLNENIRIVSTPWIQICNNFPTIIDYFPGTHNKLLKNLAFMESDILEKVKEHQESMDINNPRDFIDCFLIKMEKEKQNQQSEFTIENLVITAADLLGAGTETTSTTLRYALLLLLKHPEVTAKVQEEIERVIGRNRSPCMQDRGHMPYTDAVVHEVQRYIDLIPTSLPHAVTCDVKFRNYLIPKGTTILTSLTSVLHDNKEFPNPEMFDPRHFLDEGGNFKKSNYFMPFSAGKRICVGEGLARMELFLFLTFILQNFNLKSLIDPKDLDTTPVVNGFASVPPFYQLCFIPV
Cytochrome P450 3A4 (Homo sapiens), sequence (P08684 whole entry, looked up): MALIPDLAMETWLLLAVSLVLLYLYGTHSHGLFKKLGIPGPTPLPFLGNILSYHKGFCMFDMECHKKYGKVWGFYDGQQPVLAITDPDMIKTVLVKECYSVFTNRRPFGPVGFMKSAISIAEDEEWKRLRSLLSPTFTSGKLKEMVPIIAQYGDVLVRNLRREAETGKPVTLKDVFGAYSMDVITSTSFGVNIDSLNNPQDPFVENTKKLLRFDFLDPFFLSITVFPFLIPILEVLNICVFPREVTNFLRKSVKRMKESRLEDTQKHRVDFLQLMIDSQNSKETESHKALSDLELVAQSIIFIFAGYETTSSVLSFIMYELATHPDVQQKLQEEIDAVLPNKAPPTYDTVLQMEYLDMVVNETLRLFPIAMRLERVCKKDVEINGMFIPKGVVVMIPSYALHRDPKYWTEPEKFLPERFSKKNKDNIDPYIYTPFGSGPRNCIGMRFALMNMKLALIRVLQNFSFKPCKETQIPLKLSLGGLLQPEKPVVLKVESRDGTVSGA
Cytochrome P450 1A2 (Homo sapiens), sequence (P05177 whole entry, looked up): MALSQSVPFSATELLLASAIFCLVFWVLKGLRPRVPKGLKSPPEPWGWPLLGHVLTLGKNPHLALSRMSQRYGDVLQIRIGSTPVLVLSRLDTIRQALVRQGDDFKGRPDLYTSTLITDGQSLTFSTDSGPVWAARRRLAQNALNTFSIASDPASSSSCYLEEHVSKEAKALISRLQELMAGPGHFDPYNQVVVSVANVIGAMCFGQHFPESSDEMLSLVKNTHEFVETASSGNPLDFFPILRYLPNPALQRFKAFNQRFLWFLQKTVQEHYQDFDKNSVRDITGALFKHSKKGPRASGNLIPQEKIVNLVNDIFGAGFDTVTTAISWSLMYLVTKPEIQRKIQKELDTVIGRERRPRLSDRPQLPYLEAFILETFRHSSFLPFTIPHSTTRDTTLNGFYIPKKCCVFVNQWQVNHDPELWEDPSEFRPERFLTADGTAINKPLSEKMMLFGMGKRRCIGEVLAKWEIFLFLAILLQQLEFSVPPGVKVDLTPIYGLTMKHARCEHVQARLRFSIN
Voltage-gated inwardly rectifying potassium channel KCNH2 (Homo sapiens), sequence (Q12809 whole entry, looked up): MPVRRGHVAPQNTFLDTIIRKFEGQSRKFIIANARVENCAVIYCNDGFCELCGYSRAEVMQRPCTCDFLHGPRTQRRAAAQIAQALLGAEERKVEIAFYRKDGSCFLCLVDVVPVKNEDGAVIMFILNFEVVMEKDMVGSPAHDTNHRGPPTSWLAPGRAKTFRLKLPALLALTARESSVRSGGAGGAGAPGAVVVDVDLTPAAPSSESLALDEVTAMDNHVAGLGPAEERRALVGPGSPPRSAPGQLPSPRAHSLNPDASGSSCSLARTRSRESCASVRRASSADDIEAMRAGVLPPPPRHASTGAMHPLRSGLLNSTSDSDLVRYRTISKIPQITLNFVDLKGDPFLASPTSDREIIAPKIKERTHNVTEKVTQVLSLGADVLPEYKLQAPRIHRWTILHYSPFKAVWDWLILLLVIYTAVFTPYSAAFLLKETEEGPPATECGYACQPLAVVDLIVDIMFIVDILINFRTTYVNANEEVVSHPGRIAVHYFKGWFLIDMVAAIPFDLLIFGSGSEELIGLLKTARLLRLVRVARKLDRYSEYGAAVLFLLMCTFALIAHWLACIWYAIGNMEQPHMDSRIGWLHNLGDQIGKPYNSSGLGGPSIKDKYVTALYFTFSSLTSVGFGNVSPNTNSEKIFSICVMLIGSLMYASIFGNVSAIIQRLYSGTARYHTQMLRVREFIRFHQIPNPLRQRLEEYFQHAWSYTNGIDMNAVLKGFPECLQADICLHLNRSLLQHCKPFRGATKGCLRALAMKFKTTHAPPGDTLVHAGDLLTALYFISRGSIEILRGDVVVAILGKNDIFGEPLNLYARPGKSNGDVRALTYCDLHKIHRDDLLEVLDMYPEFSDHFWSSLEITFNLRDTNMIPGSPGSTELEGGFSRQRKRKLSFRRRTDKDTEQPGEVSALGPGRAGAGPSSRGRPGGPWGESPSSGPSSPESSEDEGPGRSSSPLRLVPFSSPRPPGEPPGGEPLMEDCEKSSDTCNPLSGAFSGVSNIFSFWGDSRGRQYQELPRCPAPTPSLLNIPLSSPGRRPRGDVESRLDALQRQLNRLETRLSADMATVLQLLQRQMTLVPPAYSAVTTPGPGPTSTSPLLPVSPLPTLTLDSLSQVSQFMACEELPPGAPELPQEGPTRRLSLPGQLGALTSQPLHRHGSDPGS

COP(=S)(OC)Oc1ccc(S(N)(=O)=O)cc1
active: Potency [4] 1.38 µM | Potency [5] 3.47 µM
inactive: Potency [1] | Potency [2] | Potency [3] | Potency [6]

O=C(Nc1ccccc1)N(Cc1ccc(Cl)cc1)C1CCCC1
inactive: Potency [1] | Potency [3]
active: Potency [7] 12.6 µM | Potency [4] 7.1 µM | Potency [5] 15.9 µM | Potency [8] 15.9 µM | Potency [9] 11.2 µM

CC(C)NCC(O)c1ccc(N)c(C#N)c1 (stereo unspecified)
inactive: Potency [1] | Potency [2] | Potency [3] | Potency [6]

O=C(CCCN1CCC(n2c(=O)[nH]c3ccccc32)CC1)c1ccc(F)cc1
active: Potency [7] 8.71 µM | Potency [6] 1.51 µM
inactive: Potency [1] | Potency [3] | Potency [4] | Potency [8]

OCCBr
inactive: Potency [1] | Potency [2] | Potency [3] | Potency [5] | Potency [6]

Clc1ccccc1N1CCNCC1
inactive: Potency [1] | Potency [3] | Potency [4] | Potency [5] | Potency [6] | Potency [9]
active: Potency [7] 9.77 µM

O=C(Nc1ccccc1)c1ccccc1I
active: Potency [7] 35.6 µM | Potency [4] 22.4 µM | Potency [5] 39.9 µM | Potency [8] 20 µM | Potency [9] 15.9 µM
inactive: Potency [1] | Potency [3] | Potency [6]

CN1C[C@@H](NS(=O)(=O)N(C)C)C[C@@H]2c3cccc4c3c(cn4C)C[C@H]21
inactive: Potency [1] | Potency [3] | Potency [7] | Potency [4] | Potency [5] | Potency [8] | Potency [6] | Potency [9]

O=NN1CCCCC1
active: Potency [4] 35.4 µM
inactive: Potency [1] | Potency [3] | Potency [7] | Potency [8] | Potency [6]

O=C1c2ccccc2C(=O)c2ccccc21
inactive: activity change, negative = inhibition [1] -0.378% [at 23.6 µM] | activity change, negative = inhibition [2] 3.86% [at 23.8 µM] | activity change, negative = inhibition [3] -1.34% [at 23.6 µM] | activity change, negative = inhibition [4] 10.7% [at 23.6 µM] | activity change, negative = inhibition [5] 2.12% [at 23.6 µM] | activity change, negative = inhibition [9] 15.9% [at 23.6 µM]
active: Potency [8] 0.177 µM

NC(=O)c1cc([N+](=O)[O-])cc([N+](=O)[O-])c1
inactive: Potency [1] | Potency [3] | Potency [7] | Potency [4] | Potency [5] | Potency [8] | Potency [6] | Potency [9]

CCOP(=O)(N=C1SCCS1)OCC
inactive: Potency [1] | Potency [3] | Potency [7] | Potency [4] | Potency [5] | Potency [8] | Potency [6]

ClC(Cl)C(Cl)Cl
inactive: Potency [1] | Potency [3] | Potency [7] | Potency [4] | Potency [5] | Potency [6] | Potency [9]

COc1cccc2c1cc([N+](=O)[O-])c1c(C(=O)O)cc3c(c12)OCO3
inactive: Potency [1] | Potency [3] | Potency [7] | Potency [6]
active: Potency [4] 79.6 µM | Potency [5] 28.3 µM | Potency [8] 39.9 µM | Potency [9] 22.4 µM

Cc1coc2c1CCC(C)C2 (stereo unspecified)
inactive: Potency [1] | Potency [2] | Potency [3] | Potency [6]
active: Potency [4] 73.4 µM | Potency [9] 29.2 µM

CC(C(=O)c1ccccc1)N(C)C (stereo unspecified)
active: Potency [4] 4.9 µM
inactive: Potency [1] | Potency [2] | Potency [3] | Potency [8]

CCOP(=S)(OCC)Oc1cc(-c2ccccc2)on1
active: Potency [3] 3.17 µM | Potency [7] 35.6 µM | Potency [4] 1.59 µM | Potency [5] 0.502 µM | Potency [8] 3.17 µM | Potency [9] 1.26 µM
inactive: Potency [6]

C(CCOCC1CO1)COCC1CO1 (stereo unspecified)
inactive: Potency [1] | Potency [3] | Potency [7] | Potency [5] | Potency [8] | Potency [6] | Potency [9]

N#CC(CCc1ccc(Cl)cc1)(Cn1cncn1)c1ccccc1 (stereo unspecified)
inactive: Potency [1] | Potency [3]
active: Potency [4] 0.2 µM | Potency [5] 2.24 µM | Potency [8] 31.7 µM

CC(C)CC#N
active: Potency [4] 32.5 µM
inactive: Potency [1] | Potency [3] | Potency [8] | Potency [9]

CC(=O)CCc1ccc2c(c1)OCO2
active: Potency [5] 31.7 µM | Potency [8] 0.633 µM | Potency [9] 22.4 µM
inactive: Potency [1] | Potency [3] | Potency [6]

CNC(=O)Oc1cccc(C(C)C)c1
inactive: Potency [6]

CC1(C)CON(Cc2ccccc2Cl)C1=O
inactive: Potency [1] | Potency [3] | Potency [7] | Potency [6] | Potency [9]
active: Potency [4] 10 µM | Potency [8] 31.7 µM

C[C@]12CC[C@H]3[C@@H](CC=C4C[C@@H](O)CC[C@@]43C)[C@@H]1CC[C@@H]2O
inactive: Potency [6]

CNC(=O)Oc1ccccc1C1OCCO1
active: Potency [8] 25.1 µM
inactive: Potency [1] | Potency [3] | Potency [4] | Potency [6] | Potency [9]

CC(COc1ccc(Oc2ccccc2)cc1)Oc1ccccn1 (stereo unspecified)
active: Potency [5] 15.9 µM | Potency [8] 15.9 µM
inactive: Potency [1] | Potency [3] | Potency [7] | Potency [9]

Source: PubChem BioAssay (Tox21)
